Results on eight compounds are retold here after PubChem BioAssay (NCI).

Several values for one entry are separate records, joined by “and”; a condition that tells them apart may be missing. Equal values may be shown once. The panel holds about 83,000 compounds, 20% with a hit somewhere; the sample as a whole holds those more often.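 How to read the values: 0–100, growth inhibition (40 = 60% inhibited); 0, no net growth; -100 to 0, cell death (-40 = 40% of starting cells died; -100 = all dead).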 Activity calls are given as the source filed them. The calls were made as follows: active = growth percent below 10; inactive = the rest.

Experiment in all cases: NCI-60 one-dose screen, 48 h (100 = growth as untreated, 0 = no growth, -100 = all killed)
Common to all, as to settings: 10 µM unless noted

The subject of assay [1] is NCI-H23 lung.
For assay [2], the system named is NCI-H226 lung.
The subject of assay [3] is NCI-H322M lung.
For assay [4], the system named is HOP-62 NSCLC.
Assay [5] relates to NCI-H460 lung.
The test system of assay [6] is HOP-92 NSCLC.
Assay [7] relates to NCI-H522 lung.
Assay [8] deals with A549/ATCC NSCLC.
For assay [9], the system named is 786-0 renal.
Assay [10] has as its system COLO 205 colon.
For assay [11], the system named is DU-145 prostate.
The subject of assay [12] is K-562 leukemia.
The subject of assay [13] is MALME-3M melanoma.
Assay [14] has as its system MDA-MB-231 breast.
In assay [15] the test system is RXF 393 renal.
Assay [16] concerns SF-268 CNS.
Assay [17] deals with SF-295 CNS.
In assay [18] the test system is SF-539 CNS.
In assay [19] the test system is UACC-257 melanoma.
Assay [20] deals with M14 melanoma.

Take `Nc1ccccc1Nc1ccccc1`: the growth is 100% (inactive) and 96.2% (inactive) in assay [1]; 98.8% (inactive) and 86.8% (inactive) in assay [2]; 86.5% (inactive) and 93% (inactive) in assay [3]; 103% (inactive) and 91.6% (inactive) in assay [4]; 94.5% (inactive) and 104% (inactive) in assay [5]; 136% (inactive) in assay [6]. Moreover, the growth was 54% (inactive) and -2.1% (active) in assay [7]; 79.2% (inactive) in assay [8]; 90.8% (inactive) and 82.8% (inactive) in assay [9]; 125% (inactive) and 104% (inactive) in [10]; 100% (inactive) and 93.4% (inactive) in [11]; 67.8% (inactive) and 85.5% (inactive) in [12]. Moreover, the growth in assay [13] was 117% (inactive) and 136% (inactive); in assay [14], 82.1% (inactive) and 71.7% (inactive); in assay [15] it was 122% (inactive) and 129% (inactive); in assay [16], 90.4% (inactive) and 77.8% (inactive); in [17], 98.4% (inactive); in assay [18], 94.8% (inactive) and 78.5% (inactive). Besides, the growth is 86.1% (inactive) and 115% (inactive) in assay [19]; 106% (inactive) and 102% (inactive) in assay [20].

With `CCOc1ccc2cc(-c3nn(CC4CCNCC4)c4ncnc(N)c34)ccc2c1`, the growth in assay [1] was 77.5% (inactive) and 55.6% (inactive); in [2], 67.5% (inactive) and 52.5% (inactive); in assay [3], 91.6% (inactive) and 75.4% (inactive); in assay [4] it was 83.2% (inactive) and 64.9% (inactive); in assay [5], 96.7% (inactive) and 49.7% (inactive); in assay [6], 72.5% (inactive) and 26.5% (inactive). In addition, the growth was 86.5% (inactive) and 81.4% (inactive) in assay [7]; 85% (inactive) and 59% (inactive) in assay [8]; 91.4% (inactive) and 36% (inactive) in assay [9]; 93% (inactive) and 15.3% (inactive) in [10]; 108% (inactive) and 57.5% (inactive) in [11]; 59.3% (inactive) and -8.9% (active) in [12]. Also, the growth in [13] is 73.7% (inactive) and -54.7% (active); in assay [14], 86.5% (inactive) and 15.6% (inactive); in assay [15], 55.4% (inactive) and 18% (inactive); in assay [16], 80.6% (inactive) and 41.1% (inactive); in assay [17], 108% (inactive) and 74.5% (inactive); in assay [18] it was 77.4% (inactive) and 40.2% (inactive). For the same compound, the growth in [19] is -52.9% (active); in [20], 91.5% (inactive) and -42.6% (active).

Consider `Cn1cc(-c2cc3c(Nc4ccc(CC(=O)Nc5cc(C(C)(C)C)on5)cc4)ncnc3[nH]2)cn1`, for which the growth in [1] is -34% (active) and -14% (active); in [2], -2.21% (active) and -21.5% (active); in assay [3], -15.1% (active) and -11.4% (active); in [4] it was -11.3% (active) and -15.3% (active); in assay [5] it was -4.56% (active) and 3.41% (active); in assay [6] it was 5.01% (active) and -5.97% (active). Further, the growth in assay [7] was -35.7% (active) and -46.8% (active); in [8] it was 4.17% (active) and 8.31% (active); in assay [9] it was 5.07% (active) and 3.24% (active); in assay [10], -36.6% (active) and -33.4% (active); in assay [11] it was -15% (active) and -3.89% (active); in [12] it was 4.78% (active) and 3.56% (active). Also, the growth was -50.5% (active) and -22.7% (active) in [13]; -6.46% (active) and -3.49% (active) in [14]; -51.7% (active) and -45.7% (active) in assay [15]; -27.7% (active) and -23.3% (active) in assay [16]; -0.861% (active) and 7.57% (active) in assay [17]; -49.9% (active) and -49% (active) in assay [18]. Moreover, the growth was -11.9% (active) and -15.9% (active) in assay [19]; -34.2% (active) and -49.5% (active) in assay [20].

Turning to `O=CC(O)C(O)C(O)CO` (stereo not given), the growth is 13.3% (inactive) and 100% (inactive) in assay [1]; 93.9% (inactive) and 101% (inactive) in assay [2]; 101% (inactive) and 96.6% (inactive) in assay [3]; 114% (inactive) and 97.6% (inactive) in assay [4]; 98.7% (inactive) and 111% (inactive) in assay [5]; 119% (inactive) in assay [6]. The growth is 33.4% (inactive) in assay [7]; 102% (inactive) in assay [8]; 104% (inactive) and 97.6% (inactive) in assay [9]; 97.7% (inactive) and 106% (inactive) in [10]; 107% (inactive) and 108% (inactive) in [11]; 114% (inactive) and 99.3% (inactive) in [12]. The growth was 122% (inactive) in assay [13]; 92.5% (inactive) and 125% (inactive) in assay [14]; 104% (inactive) in assay [15]; 107% (inactive) and 100% (inactive) in [16]; 121% (inactive) in assay [17]; 88.1% (inactive) and 111% (inactive) in [18]. For the same compound, the growth in assay [19] was 106% (inactive); in assay [20], 113% (inactive) and 98% (inactive).

Consider `COc1ccc(/C(C#N)=C/c2ccccn2)cc1`, for which the growth in [1] is 98% (inactive) and 102% (inactive); in assay [2], 95.9% (inactive) and 128% (inactive); in assay [3], 108% (inactive) and 110% (inactive); in [4] it was 112% (inactive) and 109% (inactive); in [5], 105% (inactive) and 103% (inactive); in assay [6], 99.8% (inactive). Further, the growth was 98.1% (inactive) and 103% (inactive) in assay [7]; 101% (inactive) and 103% (inactive) in assay [8]; 96.7% (inactive) and 73.8% (inactive) in assay [9]; 112% (inactive) and 173% (inactive) in assay [10]; 107% (inactive) and 120% (inactive) in assay [11]; 101% (inactive) and 85.6% (inactive) in assay [12]. Besides, the growth in [13] is 129% (inactive) and 134% (inactive); in [14], 107% (inactive) and 127% (inactive); in assay [15], 99% (inactive) and 96.4% (inactive); in [16], 99.1% (inactive) and 122% (inactive); in assay [17], 102% (inactive) and 134% (inactive); in [18], 108% (inactive) and 106% (inactive). Further, the growth in assay [19] is 110% (inactive) and 112% (inactive); in assay [20] it was 109% (inactive) and 111% (inactive).

Turning to `NS(=O)(=O)c1cc2c(cc1Cl)NC(C(Cl)Cl)NS2(=O)=O` (stereo not given), the growth in assay [1] was 120% (inactive) and 106% (inactive); in assay [2] it was 108% (inactive) and 99.3% (inactive); in assay [3], 98.8% (inactive) and 101% (inactive); in assay [4], 104% (inactive) and 122% (inactive); in assay [5] it was 110% (inactive) and 114% (inactive); in [6], 96.3% (inactive). In addition, the growth in [7] is 96.7% (inactive) and 104% (inactive); in assay [8], 80.9% (inactive) and 106% (inactive); in assay [9] it was 87.6% (inactive) and 104% (inactive); in assay [10], 109% (inactive) and 113% (inactive); in assay [11], 108% (inactive) and 112% (inactive); in assay [12], 97% (inactive) and 93.9% (inactive). The growth in assay [13] was 107% (inactive); in assay [14], 105% (inactive) and 108% (inactive); in assay [15], 112% (inactive) and 128% (inactive); in [16] it was 107% (inactive) and 104% (inactive); in assay [17], 118% (inactive) and 111% (inactive); in [18], 104% (inactive). The growth in assay [19] was 84.4% (inactive) and 95% (inactive); in assay [20], 97.5% (inactive) and 107% (inactive).

For `Oc1ccc(/C=C/c2ccccc2)cc1`, the growth in [1] was 73.2% (inactive) and 76.4% (inactive); in [2] it was 104% (inactive) and 103% (inactive); in assay [3] it was 77.6% (inactive) and 83.4% (inactive); in [4] it was 109% (inactive) and 87.9% (inactive); in assay [5], 73.4% (inactive) and 61.5% (inactive); in assay [6], 95.7% (inactive). The growth in assay [7] is 72.1% (inactive) and 29.2% (inactive); in assay [8], 76.1% (inactive) and 59.9% (inactive); in [9] it was 32.8% (inactive) and 45.1% (inactive); in [10] it was 104% (inactive) and 132% (inactive); in [11], 50.9% (inactive) and 58.4% (inactive); in assay [12] it was 64.7% (inactive) and 58.4% (inactive). Further, the growth in assay [13] is 97.9% (inactive) and 71.7% (inactive); in assay [14], 57.4% (inactive) and 47.1% (inactive); in assay [15], 75.9% (inactive) and 91% (inactive); in assay [16] it was 53.7% (inactive) and 62.5% (inactive); in [17], 82.8% (inactive) and 81% (inactive); in assay [18], 79.6% (inactive) and 68.7% (inactive). Besides, the growth in [19] was 100% (inactive) and 87.9% (inactive); in [20], 68% (inactive) and 73.4% (inactive).

On to `O=C(CN1CCOCC1)N1CCOCC1`, for which the growth in assay [1] is 110% (inactive) and 104% (inactive); in assay [2], 105% (inactive) and 113% (inactive); in assay [3], 92% (inactive) and 110% (inactive); in [4] it was 106% (inactive) and 112% (inactive); in [5], 111% (inactive) and 114% (inactive); in assay [6] it was 75.3% (inactive). The growth is 75.3% (inactive) and 101% (inactive) in [7]; 103% (inactive) in assay [8]; 102% (inactive) and 108% (inactive) in assay [9]; 115% (inactive) and 105% (inactive) in assay [10]; 120% (inactive) and 117% (inactive) in assay [11]; 102% (inactive) and 108% (inactive) in assay [12]. The growth was 90.6% (inactive) in assay [13]; 108% (inactive) and 98.1% (inactive) in [14]; 126% (inactive) and 119% (inactive) in [15]; 108% (inactive) and 115% (inactive) in assay [16]; 113% (inactive) and 104% (inactive) in assay [17]; 111% (inactive) and 101% (inactive) in assay [18]. Besides, the growth in [19] was 107% (inactive) and 106% (inactive); in assay [20] it was 97.4% (inactive) and 106% (inactive).
